# Compound activity: PubChem BioAssay, National Center for Advancing Translational Sciences (NCATS)
# Hits are enriched below; roughly 21% of the tested compounds scored in any of these assays.
# NS1 function inh: blocks influenza NS1 protein function | actives 0.4% (n = 270,000) | AID 2326 | Potency, µM (doses to about 46.1 µM), for the others: at the top dose activity, positive = more growth; further: potency means the concentration at half of the fitted maximal effect; actives are rising curves; nearly all actives have a fitted effect of over 50% in size
#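 OD600 was taken as the measure of yeast growth restored by compound in an NS1-expressing S. cerevisiae strain. Cells had been washed out of glucose medium and diluted 1:100 into galactose -URA medium, pH 6.0.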
# SARS PLP yeast: SARS-CoV PLP inhibition in yeast. Potency, µM (doses to about 32.9 µM), inactives show at the top dose activity, positive = growth rescue, hits mostly activators. actives 0.19% (n = 330,000). S. cerevisiae expressing SARS-CoV PLpro, growth rescue; further: potency means the concentration at half of the fitted maximal effect; 0% is about no effect; nearly all actives have a fitted effect of over 55% in size
# Pf growth 48h: inhibits P. falciparum growth in the first generation, 48 h | AID 504832 | Potency, µM (series often up to 28.7 µM), without a hit: at the highest dose activity change, negative = inhibition, most hits filed as inhibitors | P. falciparum luciferase growth in erythrocytes, 48 h | actives 5.9% (n = 310,000); active means well fitted inhibition curve with a large enough effect; inconclusive means small, poorly fitted or top-dose-only effect, or another doubt; inactive means no such curve, though single readings can be large or run the other way; further: potency means the concentration at half of the fitted maximal effect; on the % scale 0 is the no-effect control and ±100 the full control effect
#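 First compound was added to culture medium, then infected red cells at 0.1% parasitemia and 2% hematocrit (final). After incubation at 37 C under 5% CO2, luciferase detection reagent was dispensed and light output recorded.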
# Pf growth 96h: P. falciparum growth inhibition at 96 hours; Potency, µM (highest dose often 28.7 µM), for inactives: at the top dose activity change, negative = inhibition, actives largely listed as inhibitors; actives 6.9% (n = 320,000); P. falciparum luciferase reporter growth, 96 h; active means well fitted inhibition curve with a large enough effect; inconclusive means small, poorly fitted or top-dose-only effect, or another doubt; inactive means no such curve, though single readings can be large or run the other way; further: potency means the concentration at half of the fitted maximal effect; on the % scale 0 is the no-effect control and ±100 the full control effect
#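 P. falciparum expressing integrated firefly luciferase, in erythrocytes at 2% hematocrit, 0.05% parasitemia, incubated with compounds 96 h at 37 C, 5% CO2. Growth inhibition read as loss of luminescence; two-generation exposure targets delayed-death apicoplast inhibitors.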
# CHX counter: affects cycloheximide protein synthesis inhibition readout, counter-screen | actives 12% (n = 300,000) | max response, % | cell reporter, cycloheximide protein synthesis inhibition counterscreen; in the data active means max response mostly above about 13%, no sharp cut-off; inactive means mostly below about 14%; further: read at 38.3 µM for the half of the compounds with a filed dose; 0% is about no effect
# Shiga inhibitor: inhibitors of Shiga toxin in Vero cells. Vero cells, Shiga toxin protein synthesis inhibition reporter. inhibition, % at 38.7 µM. actives 9.2% (n = 290,000); in the data active means inhibition mostly above about 28%, no sharp cut-off; inactive means mostly below about 43%; further: 0% is about no effect
# Active calls of the source: *; ? = inconclusive; · = not tested or not shown; + = active, no number; [ ] = dose if it differs, or a comment. Unless noted, the call rests on the fitted dose curve.
SMILES,NS1 function inh,SARS PLP yeast,Pf growth 48h,Pf growth 96h,CHX counter,Shiga inhibitor
CC(=O)NCCOc1cccc2cccnc12,12%,-11%,32%,·,-1,-23
Cc1nc2ccccc2c(=O)n1Cc1ccco1,5%,0%,16%,-29%,0,-9
C=CC[C@H]1CC(Cc2ccccc2)=C[C@H](CC=C)N1,-9%,-9%,0.23µM*,0.074µM*,-4,-6
COc1ccccc1C(=O)N/C(N)=N/c1nc2ccccc2o1,0%,0%,45%,50%,20,37*
O=C(c1ccc2ncsc2c1)N1CCN(c2cccc(C(F)(F)F)c2)CC1,·,-2%,0%,?,·,·
CN(CCc1cnn(C)c1)Cc1cn[nH]c1-c1ccc(-c2ccccc2)cc1,-3%,-2%,-25%,?,17*,43*
CCN(CC)CCCN(Cc1cc2cc3c(cc2[nH]c1=O)OCO3)C(=O)Nc1ccccc1OC,0%,-1%,?,10µM*,-1,-5
COc1ccc(C(=O)Nc2ccccc2C(=O)NC(Cc2ccc(O)cc2)C(=O)NNC(=O)c2ccccc2)cc1 (configuration not stated),29%,-10%,10µM*,32%,20*,-2
CSc1n[nH]c(NCc2ccc(Cl)cc2)n1,3%,25%,45%,33%,15*,51*
CC(=O)c1c(C)[nH]c(C(=O)NC(C)c2ccccc2)c1C (configuration not stated),·,2%,21%,-2%,14,14
O=C(NC1CCN(Cc2ccc(Cl)c(Cl)c2)CC1)c1ccccc1,-4%,0%,-4%[0.00184 µM],?,-2,20
Cc1ccc(NC(=O)C2CCN(C(=O)[C@@H]3Cc4ccccc4CN3)CC2)cc1,-3%,-1%,60%,81%,24*,63*
Cc1ccc(C(=O)Nc2ccc(S(=O)(=O)N3CCc4ccccc43)cc2)o1,-48%,·,?,·,1,9
CCc1ccc(CNC(=O)CCn2ccc3cc(S(=O)(=O)N4CCCC4)ccc32)cc1,-9%,-10%,?,-25%,-3,12
Cc1sc(NC(=O)c2ccco2)nc1-c1ccccc1,-40%,-27%,28%,157%,44*,103*
O=C(Nc1cccc(Cl)c1Cl)C1CC(=O)N(c2ccc(Br)cc2)C1 (configuration not stated),8%,18%,0%,10µM*,-3,7
C/C(=N\NC(=O)Cc1ccccc1Cl)c1cccnc1,-20%,3%,?,1.7µM*,25,18
O=C(Nc1cccc(F)c1)/C(=C\c1ccco1)NC(=O)c1ccco1,-2%,?,1%,?,-2,5
CCC1Oc2ccccc2N(CC(=O)NCCc2ccc(OC)c(OC)c2)C1=O (configuration not stated),-1%,0%,?,3.3µM*,0,-3
Cc1cnc(C(=O)Nc2ccccc2F)cn1,-4%,-8%,·,149%,43*,84*
CCC(=O)Nc1nn(CC(C)C)c2nc3ccc(C)cc3cc12,1%,-1%,?,?,-7,-7
CN(c1ccccc1)S(=O)(=O)c1cccc(NC(=O)CC(C)(C)C)c1,-23%,16%,-17%,12µM*,1,12
Cc1nc2ccccn2c1C(=O)NN=C1C2CC3CC(C2)CC1C3,17%,12%,-1%,50%,11,11
CCCCOc1ccc(S(=O)(=O)N2CCCCC2)cc1,-13%,2%,2%,3%,5,-11
CCCCN(C)C(=O)C1CCN(Cc2cccc(OCc3ccccc3)c2)CC1,11%,-6%,62%,1%,-4,-14
SMILES,NS1 function inh,SARS PLP yeast,Pf growth 48h,Pf growth 96h,CHX counter,Shiga inhibitor
COC(=O)c1ccc(C(=O)Nc2ccc(F)cc2)cc1,·,4%,67%,146%,·,·
N#CCCN(Cc1cccnc1)C(=O)c1sc2cc(F)ccc2c1Cl,10%,-19%,-7%,-22%,-1,-13
CN1CCCN(C(=O)/C=C/c2ccc(F)cc2)CC1,-3%,-12%,28%,49%,16*,9
O=c1cc(-c2ccccc2)[nH]n1-c1nc2ccccc2s1,-58%,-3%,16%,5.2µM*,13,22
CCc1nc(NC(C)C)c2oc3ccccc3c2n1,-35%,-5%,0%,-5%,-1,37
CN(C)CCCn1c(=O)n(Cc2ccco2)c(=O)c2c3c(sc21)CCCCC3,3%,1%,?,12µM*,2,-2
Cc1cc(C(=O)NCc2ccccc2F)c2ccccc2n1,7%,0%,-19%,82%,-4,21
COc1cc(NC(=O)c2cccc3c2C(=O)N(C2CCCCC2)C3)cc(OC)c1OC,-36%,-8%,12µM*,?,6,-7
CC1(C)CC(=O)c2cnc(NC(=O)CCc3ccccc3)nc2C1,-3%,2%,8%,·,0,-4
N#CCC(=O)N1CCn2c1nc1ccccc12,-9%,-1%,-1%,15%,1,-4
Cc1c(N=C2C=CC(=O)c3ccccc32)c(=O)n(-c2ccccc2)n1C,·,-5%,?,15µM*,-1,-10
Cc1ccc(SCCCCN2CCNCC2)cc1,12%,-23%,39%,12%,37*,+
COCCNc1nc(-c2cc(C)c(C)cc2C)cs1,7%,-1%,?,?,20*,73*
Cc1cc(C)cc(-n2cc(C(=O)O)c(=O)cc2C)c1,·,1%,-9%,10%,0,-10
COc1cccc(N2CC(C(=O)Nc3nnc(SCCN4CCOCC4)s3)CC2=O)c1 (configuration not stated),2%,2%,?,-33%,-2,-5
C=CCn1c(SCC(=O)NCc2ccccc2)nnc1C1CCCCC1,-1%,1%,-7%,-14%,-2,-9
CCNc1nc(Oc2ccc(=O)[nH]n2)nc(N2CCOCC2)n1,1%,1%,·,-15%,-2,-16
O=C1CCN(Cc2ccc(O)cc2)CCN1[C@H](CO)c1ccccc1,17%,4%,?,3%,4,6
Cc1ccc(S(=O)(=O)NC(=O)Nc2ccc(C)cn2)cc1,-4%,16%,14%,17%,3,27
CCn1c(SCC(=O)c2cccs2)nnc1-c1cccs1,-7%,-4%,28%,113%,27*,31
Cc1ccc(-c2c(C(=O)N/N=C/c3c[nH]c4ccccc34)nnn2-c2nonc2N)cc1,5%,-7%,?,?,22*,4
Cc1cc(C)n2c(nc3ccccc32)c1C(=O)NN,8%,-1%,-11%,?,45*,18*
